# Test results from PubChem BioAssay (NCATS).
# Records with an inconclusive call do not appear. A call without a number means that no potency is given here. Activity calls are given as the source filed them. Unless noted, calls follow the shape of the dose curve; as a rule, active = well fitted curve in the direction sought with a large enough effect; inconclusive = small, poorly fitted or top-dose-only effect, or another doubt; inactive = no such curve, though single readings can be large; an effect the other way counts as inactive or inconclusive.
# Columns and labels:
# [1] = P-glycoprotein substrates identified in KB-3-1 adenocarcinoma cell line, qHTS therapeutic library screen (AID 1346986); conditions: KB-3-1 parental cells viability, CellTiter-Glo, 72 h; at 44.5 µM (top of the series); also: nearly all actives have a fitted effect of over 60% in size
# How it was run: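 Resistance attributable to P-gp was assessed by comparing AC50 in KB-8-5-11 with parental KB-3-1 and by tariquidar reversal. Cells were exposed 72 h and viability read by CellTiter-Glo.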
# [2] = P-glycoprotein substrates identified in KB-8-5-11 adenocarcinoma cell line, qHTS therapeutic library screen (AID 1346987); also: nearly all actives have a fitted effect of over 65% in size; also: potency is read from the fitted curve at half-maximal effect
# How it was run: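 KB-8-5-11, a colchicine-selected P-gp-overexpressing KB-3-1 subline, was grown without colchicine for the assay. Cells were seeded at 500 cells/well, dosed in concentration-response and incubated 72 h at 37 degree C, 5% CO2. Viability was read by CellTiter-Glo luminescence.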
# [3] = NS1 protein of Zika virus - qHTS assay to identify small molecule inhibitors in human HEK 293 cells (AID 1347053); also: nearly all actives have a fitted effect of over 55% in size
# How it was run: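 Following 20 h seeding, HEK 293 cells took compound, then 1 h later ZIKV MR766 (MOI = 0.5). Incubation ran 24 h at 37 C before TR-FRET detection of NS1; a drop in signal indicates inhibition.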
# [4] = Natriuretic polypeptide receptor (hNpr1) antagonism - Pilot counterscreen GloSensor control cell line (AID 1347045; calls by dose curve)
# How it was run: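 HEK293 cGMP GloSensor cells preloaded 2 h with 2% GloSensor reagent, then compound 30 min before baseline luminescence read. Stimulated with 50 uM sodium nitroprusside, 20 min at room temperature, then read again; counterscreen for Npr1 antagonism.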
# [5] = molecular target: Atrial natriuretic peptide receptor 1 (Homo sapiens) (UniProt P16066); assay: Natriuretic polypeptide receptor (hNpr1) antagonism - Pilot screen (AID 1347049; calls by dose curve;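 also: agonist-evoked cGMP luminescence read 20 min after hNppA addition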)
# How it was run: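 HEK293 cells co-expressing hNpr1 and the GloSensor pGS-40F cGMP luciferase sensor were preloaded with 2% GloSensor reagent for 2 h. Compounds were added for 30 min at room temperature, then cells were stimulated with 0.1 nM hNppA for 20 min before luminescence readout.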
# [6] = molecular target: Atrial natriuretic peptide receptor 2 (Homo sapiens) (UniProt P20594); assay: Natriuretic polypeptide receptor (hNpr2) antagonism - Pilot subtype selectivity assay (AID 1347050; calls by dose curve)
# How it was run: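 cGMP-sensor HEK293/hNpr2 cells; 2% GloSensor reagent 2 h RT; compounds 30 min; baseline luminescence read; 1 nM hNppC agonist 20 min RT; final luminescence read by CCD camera. Antagonism = reduced post-agonist signal.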
# [7] = molecular target: Tyrosine-protein phosphatase non-receptor type substrate 1 (Homo sapiens) + Leukocyte surface antigen CD47 (Homo sapiens) (UniProt P78324+Q08722); assay: CD47-SIRPalpha protein protein interaction - LANCE assay qHTS validation (AID 1347057; active = well fitted curve in the direction sought with a large enough effect in the signal ratio, with a control signal flat, not every such curve was filed as active; the % refers to the signal ratio)
# How it was run: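 First, His-tagged CD47 and Eu-labelled anti-His antibody met the compound for 30 min; next, site-specifically biotinylated SIRPalpha was added for 30 min; finally streptavidin-APC was added before reading the TR-FRET ratio.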
# [8] = Identifying Small Molecule Inhibitors of Pancreatic Cancer Stem Cells (SN12C, Spheroid) (AID 1259360); conditions: SN12C spheroid viability; also: potency is read from the fitted curve at half-maximal effect
# How it was run: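 Pre-formed 14-day tumor spheroids or adherent cells dosed and incubated 48 h, 37C, 5% CO2. Viability assessed by CellTiter-Glo.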
# [9] = Identifying Small Molecule Inhibitors of Pancreatic Cancer Stem Cells (A278, Adherent) (AID 1259361);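 also: viability read after 48 h compound exposure; nearly all actives have a fitted effect of over 35% in size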
# How it was run: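 Viability is scored by CellTiter-Glo luminescence 48 h after dosing, expressed as percent activity against vehicle and no-cell references. Spheroid formats rely on cells cultured 14 days in stem cell media beforehand.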
# [10] = Identifying Small Molecule Inhibitors of Pancreatic Cancer Stem Cells (Panc1, Adherent) (AID 1259362); conditions: viability; also: potency is read from the fitted curve at half-maximal effect
# Description: Progenitor-like cancer cells, often referred to as cancer stem cells (CSC), are believed to be the drivers of therapeutic resistance and rapid recurrence. CSCs are postulated to reside in specific niches characterized by low oxygen tension, limited nutrient supply, and high redox load. Selectively targeting CSC, alone or in combination with cytotoxic agents, as a means to produce durable remissions is an appealing concept. Modeling these cells in in vitro setting is an important step in finding new therapies and/or targets. Multiple reports highlight that forcing cells in culture into 3-dimensionaly architectures (spheroids) re-establishes key progenitor-like transcriptional signatures. Pancreatic cancer is among the diseases with the most dismal outlook which is driven, largely, by recurance following front-line therapies. […]
# Multicellular tumor spheroids from Panc1, MiaPaCa-2, and the primary low-passage tissue culture line SB.06 were seeded in stem cell media (SCM) in nonadherent 6-well plates coated with hydrogel (Corning Life Sciences, Chelmsford, Mass) and pancreatic spheres generated for 14 days before screening. […] Plates were incubated at room temperature for 10 minutes prior to reading the luminescence on the Viewlux (PerkinElmer). […]
# Atrial natriuretic peptide receptor 1 (Homo sapiens), sequence (P16066 whole entry, looked up): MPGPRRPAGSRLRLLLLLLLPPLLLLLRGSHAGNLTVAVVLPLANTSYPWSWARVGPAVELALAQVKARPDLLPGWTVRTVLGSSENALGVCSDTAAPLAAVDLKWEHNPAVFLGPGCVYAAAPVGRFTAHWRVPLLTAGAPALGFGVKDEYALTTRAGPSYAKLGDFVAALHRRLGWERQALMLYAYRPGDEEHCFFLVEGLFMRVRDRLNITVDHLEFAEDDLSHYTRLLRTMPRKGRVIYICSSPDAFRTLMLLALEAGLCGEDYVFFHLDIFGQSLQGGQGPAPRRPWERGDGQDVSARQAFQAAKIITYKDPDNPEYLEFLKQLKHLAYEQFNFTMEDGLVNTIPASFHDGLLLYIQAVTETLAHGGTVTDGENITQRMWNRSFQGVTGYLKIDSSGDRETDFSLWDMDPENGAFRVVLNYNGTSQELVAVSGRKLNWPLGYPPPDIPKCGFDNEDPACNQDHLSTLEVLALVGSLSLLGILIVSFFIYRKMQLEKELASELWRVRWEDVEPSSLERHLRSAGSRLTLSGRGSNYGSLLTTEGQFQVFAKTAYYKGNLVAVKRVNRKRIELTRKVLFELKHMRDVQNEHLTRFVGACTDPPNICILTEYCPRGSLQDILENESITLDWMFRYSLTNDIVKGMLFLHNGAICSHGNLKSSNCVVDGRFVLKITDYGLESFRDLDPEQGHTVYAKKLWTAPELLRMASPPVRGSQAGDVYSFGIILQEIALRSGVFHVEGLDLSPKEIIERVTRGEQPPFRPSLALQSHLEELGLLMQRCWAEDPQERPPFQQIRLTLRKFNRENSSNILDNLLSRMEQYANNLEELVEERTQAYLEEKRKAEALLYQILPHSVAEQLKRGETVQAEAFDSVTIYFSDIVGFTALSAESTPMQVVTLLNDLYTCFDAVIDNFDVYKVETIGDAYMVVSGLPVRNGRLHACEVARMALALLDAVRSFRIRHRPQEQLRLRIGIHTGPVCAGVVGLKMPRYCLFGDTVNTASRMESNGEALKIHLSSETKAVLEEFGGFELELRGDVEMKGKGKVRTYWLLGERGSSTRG
# Atrial natriuretic peptide receptor 2 (Homo sapiens), sequence (P20594 whole entry, looked up): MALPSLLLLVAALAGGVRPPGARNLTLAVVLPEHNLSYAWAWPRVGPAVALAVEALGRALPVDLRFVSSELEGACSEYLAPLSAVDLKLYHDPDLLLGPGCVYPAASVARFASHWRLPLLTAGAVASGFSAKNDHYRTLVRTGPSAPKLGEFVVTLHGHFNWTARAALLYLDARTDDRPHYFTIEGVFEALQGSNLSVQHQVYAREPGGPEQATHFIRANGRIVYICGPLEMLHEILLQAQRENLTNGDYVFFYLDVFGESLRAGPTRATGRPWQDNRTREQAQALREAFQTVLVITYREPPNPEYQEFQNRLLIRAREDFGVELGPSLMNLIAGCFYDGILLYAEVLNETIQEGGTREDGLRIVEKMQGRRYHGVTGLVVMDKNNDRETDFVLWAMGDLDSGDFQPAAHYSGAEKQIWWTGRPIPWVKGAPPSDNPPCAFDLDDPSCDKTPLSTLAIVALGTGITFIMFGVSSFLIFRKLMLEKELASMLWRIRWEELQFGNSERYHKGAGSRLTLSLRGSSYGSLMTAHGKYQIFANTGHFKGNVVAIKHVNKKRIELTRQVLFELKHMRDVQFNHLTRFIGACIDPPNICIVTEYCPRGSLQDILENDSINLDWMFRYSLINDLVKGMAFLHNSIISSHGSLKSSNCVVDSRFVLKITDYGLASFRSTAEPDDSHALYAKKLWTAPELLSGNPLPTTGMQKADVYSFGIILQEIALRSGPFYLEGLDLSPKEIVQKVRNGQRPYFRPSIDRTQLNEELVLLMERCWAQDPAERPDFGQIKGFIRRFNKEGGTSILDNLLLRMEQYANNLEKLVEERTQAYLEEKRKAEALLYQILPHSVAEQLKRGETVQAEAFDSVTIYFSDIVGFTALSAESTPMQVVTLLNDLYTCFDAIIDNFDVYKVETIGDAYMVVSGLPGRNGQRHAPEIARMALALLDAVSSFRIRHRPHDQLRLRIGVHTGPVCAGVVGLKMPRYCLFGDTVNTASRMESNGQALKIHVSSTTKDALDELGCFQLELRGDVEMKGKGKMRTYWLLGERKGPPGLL
# Tyrosine-protein phosphatase non-receptor type substrate 1 (Homo sapiens) + Leukocyte surface antigen CD47 (Homo sapiens), sequence (P78324 whole entry, looked up): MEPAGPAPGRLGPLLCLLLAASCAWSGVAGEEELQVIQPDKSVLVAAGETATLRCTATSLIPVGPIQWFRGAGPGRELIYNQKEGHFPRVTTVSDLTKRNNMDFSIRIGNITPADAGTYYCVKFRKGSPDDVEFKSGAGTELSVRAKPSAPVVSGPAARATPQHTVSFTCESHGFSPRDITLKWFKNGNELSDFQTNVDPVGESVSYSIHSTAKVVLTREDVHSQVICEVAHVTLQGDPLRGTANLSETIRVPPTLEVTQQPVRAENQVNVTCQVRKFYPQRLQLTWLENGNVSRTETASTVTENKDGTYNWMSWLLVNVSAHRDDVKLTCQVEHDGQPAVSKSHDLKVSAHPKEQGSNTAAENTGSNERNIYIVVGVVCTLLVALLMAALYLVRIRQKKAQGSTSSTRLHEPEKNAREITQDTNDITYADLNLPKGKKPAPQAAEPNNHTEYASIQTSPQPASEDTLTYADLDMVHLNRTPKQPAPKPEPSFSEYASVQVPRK
# Tyrosine-protein phosphatase non-receptor type substrate 1 (Homo sapiens) + Leukocyte surface antigen CD47 (Homo sapiens), sequence (Q08722 whole entry, looked up): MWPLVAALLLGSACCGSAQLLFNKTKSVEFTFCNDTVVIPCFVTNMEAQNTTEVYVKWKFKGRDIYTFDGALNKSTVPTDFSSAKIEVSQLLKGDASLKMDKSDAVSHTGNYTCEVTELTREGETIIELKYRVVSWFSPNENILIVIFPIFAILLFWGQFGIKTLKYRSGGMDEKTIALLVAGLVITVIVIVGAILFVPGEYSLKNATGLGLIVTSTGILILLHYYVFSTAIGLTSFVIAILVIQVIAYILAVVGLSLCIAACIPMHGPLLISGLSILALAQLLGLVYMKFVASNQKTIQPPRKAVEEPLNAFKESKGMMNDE
structure (smiles),measurement,setting,value
CC(=O)OCC(=O)[C@@]1(O)[C@H](C)C[C@H]2[C@@H]3CCC4=CC(=O)C=C[C@]4(C)[C@@]3(F)[C@@H](O)C[C@@]21C,outcome,[1],inactive
same,Potency,[2],inactive
same,Potency,[3],inactive
C[C@@H]1CN(CCCn2c3ccccc3c3ccccc32)C[C@H](C)N1,Potency,[2],14.6 µM (active)
COc1ccc(CN2CCN(C(c3ccc(F)cc3)c3ccc(F)cc3)CC2)c(OC)c1OC,Potency,[2],23.1 µM (active)
N[C@H](CO)C(=O)O,Potency,[2],inactive
same,outcome,[4],inactive
same,outcome,[5],inactive
same,outcome,[6],inactive
same,Potency,[3],inactive
same,outcome,[7],inactive
COCc1c(C(C)C)nc(C(C)C)c(/C=C/[C@@H](O)C[C@@H](O)CC(=O)O)c1-c1ccc(F)cc1,Potency,[2],0.731 µM (active)
same,Potency,[3],inactive
CC(=O)O[C@]1(C(C)=O)CC[C@H]2[C@@H]3C[C@H](C)C4=CC(=O)CC[C@]4(C)[C@H]3CC[C@@]21C,outcome,[1],inactive
same,Potency,[2],10.3 µM (active)
same,Potency,[3],inactive
Oc1ccc(Cl)c2cccnc12,Potency,[2],inactive
Cc1nc2n(c(=O)c1CCN1CCC(c3noc4cc(F)ccc34)CC1)CCC[C@H]2O,Potency,[2],inactive
same,Potency,[3],inactive
CC(Cc1ccccc1)(NC(=O)CN)c1ccccc1 (stereo not given),Potency,[2],inactive
same,Potency,[3],inactive
CCCC(=O)O[C@]1(C(=O)CO)CC[C@H]2[C@@H]3CCC4=CC(=O)CC[C@]4(C)[C@H]3[C@@H](O)C[C@@]21C,Potency,[2],inactive
same,Potency,[3],inactive
O=C(O)c1cc2cc(Cc3cccnc3)ccc2o1,Potency,[2],inactive
same,outcome,[4],inactive
same,outcome,[5],inactive
same,outcome,[6],inactive
same,Potency,[3],inactive
same,outcome,[7],inactive
COc1ccc(CCN2CCC(Nc3nc4ccccc4n3Cc3ccc(F)cc3)CC2)cc1,Potency,[2],20.6 µM (active)
CC(C)n1nc(-c2cc3cc(O)ccc3[nH]2)c2c(N)ncnc21,Potency,[2],0.366 µM (active)
C[N+]1(CCCCC[N+]2(C)CCCC2)CCCC1,Potency,[2],inactive
same,outcome,[4],inactive
same,outcome,[6],inactive
same,Potency,[3],inactive
same,outcome,[7],inactive
CC1(C)CCC(NC(=O)[C@@H](N)CCC(=O)O)CC1,Potency,[2],inactive
same,outcome,[5],inactive
same,outcome,[6],inactive
same,Potency,[3],inactive
same,outcome,[7],inactive
COC(=O)CCc1ccc(OCC(O)CNC(C)C)cc1 (stereo not given),Potency,[2],inactive
same,Potency,[3],inactive
CC(=O)O[C@H]1C[C@@H]2CC[C@@H]3[C@H](CC[C@@]4(C)[C@H]3C[C@H]([N+]3(C)CCCCC3)[C@@H]4OC(C)=O)[C@@]2(C)C[C@@H]1[N+]1(C)CCCCC1,Potency,[2],inactive
same,outcome,[4],inactive
same,outcome,[5],inactive
same,outcome,[6],inactive
same,Potency,[3],inactive
same,outcome,[7],inactive
CCCCCCCCCCCCCCCC[N+](C)(C)CCN(Cc1ccc(OC)cc1)c1ncccn1,Potency,[2],inactive
C[C@@H]1C(=O)NC2=Nc3cccc(Cl)c3CN21,Potency,[2],0.82 µM (active)
same,outcome,[4],inactive
same,outcome,[5],inactive
same,outcome,[6],inactive
same,Potency,[3],inactive
same,outcome,[7],inactive
O=C(N/N=C/c1ccccc1O)c1ccncc1,Potency,[2],inactive
COC(=O)[C@@H]1CC2=CC(=O)CC[C@]2(C)[C@@]23O[C@@H]2C[C@@]2(C)[C@@H](CC[C@@]24CCC(=O)O4)[C@H]13,Potency,[2],inactive
same,Potency,[3],inactive
OC[C@H]1O[C@@H](n2cnc3c(=S)nc[nH]c32)[C@H](O)[C@@H]1O,Potency,[2],1.84 µM (active)
C[C@@H]1C[C@H]2[C@@H]3C[C@H](F)C4=CC(=O)C(Cl)=C[C@]4(C)[C@@]3(F)[C@@H](O)C[C@]2(C)[C@@]1(O)C(=O)CO,Potency,[2],inactive
same,Potency,[3],inactive
CCCCCCC[N+](CC)(CC)CCCCc1ccc(Cl)cc1,Potency,[2],inactive
COc1cc(C=C2CCC/C(=C\c3ccc(O)c(OC)c3)C2=O)ccc1O,Potency,[2],25.9 µM (active)
OC[C@H]1O[C@H](O[C@]2(CCl)O[C@H](CCl)[C@@H](O)[C@@H]2O)[C@H](O)[C@@H](O)[C@H]1Cl,outcome,[1],inactive
same,Potency,[3],inactive
CCCCS(=O)(=O)N[C@@H](Cc1ccc(OCCCCC2CCNCC2)cc1)C(=O)O,outcome,[1],inactive
same,Potency,[3],inactive
COc1cccc2c1C(=O)c1c(O)c3c(c(O)c1C2=O)C[C@@](O)(C(=O)CO)C[C@@H]3O[C@H]1C[C@H](N)[C@H](O)[C@H](C)O1,Potency,[8],18.7 µM (active)
same,IC50 (viability decrease),[9],0.418 µM (active)
same,Potency,[2],inactive
Nc1cc(Cl)c(NC2=NCCN2)c(Cl)c1,Potency,[2],inactive
same,outcome,[4],inactive
same,outcome,[5],inactive
same,outcome,[6],inactive
same,Potency,[3],inactive
same,outcome,[7],inactive
CCCCCCCCCCOCC(O)CN (stereo not given),Potency,[2],inactive
CN(C)C(=S)SC(=S)N(C)C,Potency,[2],inactive
C[C@]12CC[C@@H]3c4ccc(O)cc4CC[C@H]3[C@@H]1CC[C@@H]2O,Potency,[2],6.51 µM (active)
same,outcome,[5],inactive
same,outcome,[6],inactive
same,Potency,[3],inactive
COc1cc2c(cc1O)CC[C@@H]1[C@@H]2CC[C@]2(C)[C@@H](O)CC[C@@H]12,Potency,[8],5.9 µM (active)
same,IC50 (viability decrease),[9],0.935 µM (active)
same,Potency,[10],1.05 µM (active)
same,outcome,[4],inactive
same,outcome,[5],inactive
same,Potency,[3],inactive
same,outcome,[7],inactive
